Records with an inconclusive call do not appear. Active and inactive are the calls of the source. The call rests on the fitted dose curve; in most records, active means well fitted inhibition curve with a large enough effect; inconclusive means small, poorly fitted or top-dose-only effect; inactive means flat fitted curve, though single readings scatter.
How the values were obtained:
Test in all cases: Cytotoxic Profiling of Annotated Libraries Using Quantitative High-Throughput Screening (AID 1296008); further: nearly all actives have a fitted effect of over 60% in size
Conditions in all cases: Five cell lines viability, CellTiter-Glo ATP luminescence, 48-72 h; max response: stronger effect = lower value
[1] = system: CRL-7250
In short: (§1)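 Compounds were pin-transferred onto cells and incubated 48 or 72 hr at 37 degree Celsius, 95% humidity. CellTiter-Glo was added, plates sat 10 min at room temperature, then ATP-coupled luminescence was imaged as the viability read-out.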

[2] = system: HEK293
In short: as §1

[3] = system: HaCat
In short: as §1

[4] = system: KB-3-1
In short: as §1

[5] = system: NIH3T3
In short: as §1

Measured: max response
On the % scale 0 is the no-effect control and ±100 the full control effect.

C=C1CCC2C(C)(C(=O)O)CCCC2(C)C1CC/C(=C\CO)CO (stereo not given)
inactive: [1] 0.544% | [2] 2.54% | [3] -8.15% | [4] 8.33% | [5] 3.98%

C=C1C(O)C[C@@H]2C(C(=O)O)=CO[C@@H](O[C@@H]3O[C@H](CO)[C@@H](O)[C@H](O)[C@H]3OC(=O)c3ccc(O)cc3)[C@H]12 (stereo not given in full)
inactive: [1] -1.69% | [2] -0.967% | [3] 0.151% | [4] | [5] 4.25%

C=C(C)[C@@H]1CC[C@]2(C)CC[C@]3(C)[C@H](CC[C@@H]4[C@@]5(C)CC[C@@H](O)C(C)(C)[C@@H]5CC[C@]43C)[C@@H]12
inactive: [1] -1.57% | [2] -21% | [3] 0.908% | [4] -4.19% | [5] 1.04%

Cc1cc(C)nc(NS(=O)(=O)c2ccc(NC(=S)NC(=O)COc3ccc(Br)cc3Cl)cc2)n1
inactive: [1] 3.21% | [2] 2.6% | [3] -3.13% | [4] 8.68% | [5] -1.58%

CC1=CC2/C=C(\C)CC[C@@H](O)[C@@H](O)[C@@H]3O[C@@H]3C(=O)[C@]23C(=O)N[C@@H](CC(C)C)[C@@H]3[C@@H]1C (stereo not given in full)
inactive: [1] -29.8% | [2] 1.09% | [3] -27.7% | [4] -2.72% | [5] 1.23%

CC(=O)OC1C[C@@]2(C)[C@@H](CC[C@@H](C)[C@]23Cc2c(O)cc4c(c2O3)CNC4=O)C(C)(C)[C@@H]1O (stereo not given in full)
inactive: [1] 2.93% | [2] 1.75% | [3] 4.03% | [4] | [5] 1.15%

C=CCC1=C[C@]2(OC)[C@H](C)[C@@H](c3ccc(O)c(OC)c3)O[C@]2(OC)CC1=O
inactive: [1] -0.729% | [2] 0.3% | [3] 3.92% | [4] 5.23% | [5] 0.772%

CC(C)c1nnc(-c2ccc(-c3ccccc3)nc2)n1-c1cccc2nonc12
inactive: [1] -7.02% | [2] 3.01% | [3] 4.99% | [4] 2.23% | [5] 4.73%

C/C=C/c1cc(OC)c2c(c1)[C@@H](C)[C@@H](c1ccc(O)c(OC)c1)O2
inactive: [1] -4.41% | [2] -109% | [3] -83.1% | [4] -24.2% | [5] -61.9%

COc1cccc2cc3c(c(O[C@@H]4O[C@H](CO[C@@H]5O[C@H](CO)[C@@H](O)[C@H](O)[C@H]5O)[C@@H](O)[C@H](O)[C@H]4O)c12)C(C)OC3=O (stereo not given in full)
inactive: [1] -0.694% | [2] 2.15% | [3] -3.49% | [4] 9.17% | [5] 0.0764%

CC1CCC2C(C(=O)O)=COC(O[C@@H]3O[C@H](CO)[C@@H](O)[C@H](O)[C@H]3O)C12 (stereo not given in full)
inactive: [1] -11.5% | [2] -3.47% | [3] -2.91% | [4] -9.1% | [5] -1.59%

COc1ccc(C2(O)CCC(N3CC[C@@H](NC(=O)CNC(=O)c4cccc(C(F)(F)F)c4)C3)CC2)cn1 (stereo not given in full)
inactive: [1] -18% | [2] -19.1% | [3] 0.0677% | [4] -12.4% | [5] -3.76%

O=C(Nc1ccccc1-c1cn2c(CN3CCNCC3)csc2n1)c1ccc2ccccc2n1
inactive: [1] | [2] -4.98% | [3] -14.7% | [4] 2.25% | [5] 4.15%

Cc1nc2sc(C(=O)NCc3ccncc3)c(N)c2c(C)c1Cl
inactive: [1] 0.486% | [2] -2.15% | [3] 0.272% | [4] -3.45% | [5] -29.7%

C[C@@H]1C(=O)OC[C@H]2C(C(=O)O)=C[C@@H]3CC(C)(C)C[C@]312
inactive: [1] | [2] 4.25% | [3] 3.35% | [4] 5.81% | [5] 4.19%

C=C1CCC2C(C(C)(C)O)CCC2(C)CC(O)C(=C)CCC1O (stereo not given)
inactive: [1] -17.3% | [2] 2.07% | [3] -2.57% | [4] 2.13% | [5] -9.68%

CC(=O)NC1C(OC(C)(C)C2CCC3(C)C=C(C4CCC5C4(C)CC(O)C4OC(C(C)(C)O)CCC45C)CCC3O2)OC(CO)C(O)C1O (stereo not given)
inactive: [1] 0.702% | [2] -2.64% | [3] 3.68% | [4] -23.5% | [5] -10.4%

Source: PubChem BioAssay (NCATS)
